An excerpt weighted towards active compounds, which were near 0.78% of everything screened.
RGS8-Gao: RGS8-Galphao binding modulators, primary screen, biochemical, multiplexed bead flow cytometry; Guanine nucleotide-binding protein G(o) subunit alpha (Homo sapiens), P09471; actives lie on both sides; response (percent of control binding), % at 10 µM; 220,000 tested, 0.34% active; in the data active means response below about 60% or above about 140%; inactive means in between;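 further: Galphao activated as the GDP aluminium fluoride complex binding bead-coupled RGS8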
Target sequence (P09471 whole entry, looked up): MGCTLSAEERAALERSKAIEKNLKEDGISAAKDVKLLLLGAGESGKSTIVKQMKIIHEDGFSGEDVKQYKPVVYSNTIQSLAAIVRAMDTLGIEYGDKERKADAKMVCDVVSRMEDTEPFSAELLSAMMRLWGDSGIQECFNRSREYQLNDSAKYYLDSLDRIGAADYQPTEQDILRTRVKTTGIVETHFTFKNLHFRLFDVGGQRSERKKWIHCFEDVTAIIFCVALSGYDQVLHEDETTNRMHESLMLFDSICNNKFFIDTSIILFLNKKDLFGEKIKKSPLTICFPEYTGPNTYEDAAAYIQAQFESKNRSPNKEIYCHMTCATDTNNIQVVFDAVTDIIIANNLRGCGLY
RGS7-Gao: RGS7-Galphao binding modulators, primary screen, biochemical, multiplexed bead flow cytometry | Guanine nucleotide-binding protein G(o) subunit alpha (Homo sapiens), P09471 | actives lie on both sides | binding response (% of control), % at 10 µM | 220,000 tested, 0.35% active; in the data active means binding response below about 49% or above about 150%; inconclusive means no clear call, values can overlap the other calls; inactive means in between;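 further: fluorescent Galphao held in activated GDP-AlF4 state binding bead-coupled RGS7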
RGS4-Gao reg: modulators of RGS4 binding to Galphao, primary screen, biochemical, multiplexed bead flow cytometry | Guanine nucleotide-binding protein G(o) subunit alpha (Homo sapiens), P09471 | actives lie on both sides | binding response (% of control), % at 10 µM | 220,000 tested, 0.33% active; in the data active means binding response below about 49% or above about 150%; inactive means in between;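 further: fluorescent Galphao activated with aluminum fluoride binding bead-coupled RGS4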
RGS16-Gao HTS: modulators of RGS16 binding to Galphao, primary screen, biochemical, human proteins, multiplexed bead flow cytometry | binding response (% of control), % at 10 µM | 220,000 tested, 0.38% active | Regulator of G-protein signaling 16 (Homo sapiens) + Guanine nucleotide-binding protein … | AID 1441, 2008 | bead-based flow cytometry RGS16-Galphao binding, fluorescence; actives lie on both sides;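 further: Galphao activated by GDP with aluminum fluoride before binding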
Target sequence (O15492 whole entry, looked up): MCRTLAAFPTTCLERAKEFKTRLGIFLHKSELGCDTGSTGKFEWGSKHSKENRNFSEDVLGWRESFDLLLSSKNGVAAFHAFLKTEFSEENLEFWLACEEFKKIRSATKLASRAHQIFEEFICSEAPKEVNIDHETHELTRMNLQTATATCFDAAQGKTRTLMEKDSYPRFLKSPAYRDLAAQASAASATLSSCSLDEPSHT
Target sequence (P09471 whole entry, looked up): as the sequence (P09471 whole entry, looked up) above
RGS-Gao: modulators of RGS–Galpha-o binding, primary screen, biochemical, multiplexed beads, flow cytometry, RGS4/7/8/16/19; shares compounds with RGS16-Gao HTS; multiplexed bead flow cytometry; RGS4–Galpha-o binding response, % at 10 µM; 1,600 tested, 99% active; AID 1504, 2009;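 further: fluorescently labeled Galpha-o bound to GDP with aluminium fluoride binding biotinylated RGS beads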
Avidin counter: disruption of biotin probe capture by avidin, counter-screen for RGS protein interaction modulators, biochemical, flow cytometry, bead-based | streptavidin beads, fluorescein-biotin binding | 1,700 tested, under 10 active | AID 1783, 2009 | inhibition, % at 10 µM | shares compounds with RGS16-Gao HTS;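 active means inhibition above 50%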;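 further: median green fluorescence of gated singlet beads compared with DMSO control wells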
RGS8-Gao confirm: RGS8-Galphao binding modulators, confirmation, biochemical, multiplexed bead flow cytometry, single concentration | shares compounds with RGS16-Gao HTS | bead-based flow cytometry RGS8-Galphao binding, fluorescence; actives lie on both sides | binding response (% of control), % at 10 µM | 1,700 tested, 3% active | AID 1836, 2009; in the data active means binding response below about 72% or above about 130%; inactive means in between;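 further: Galphao activated as GDP AlF4 complex before binding bead RGS8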
RGS7-Gao single: RGS7-Galphao binding modulators, confirmation, biochemical, multiplexed bead flow cytometry, single concentration; 1,700 tested, 7.8% active; response (percent of control binding), % at 10 µM; shares compounds with RGS16-Gao HTS; bead-based flow cytometry RGS7-Galphao binding; actives lie on both sides; in the data active means response below about 75% or above about 130%; inactive means in between;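 further: fluorescent Galphao activated with GDP and aluminum fluoride binding bead-coupled RGS7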
RGS16-Gao conf: modulators of RGS16-Galphao protein binding, confirmation, biochemical, single concentration, multiplexed bead flow cytometry; 1,700 tested, 4% active; bead-based flow cytometry; actives lie on both sides; response (% of control binding), % at 10 µM; shares compounds with RGS16-Gao HTS; in the data active means response below about 74% or above about 130%; inactive means in between;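 further: Galphao activated as the GDP aluminium fluoride complex binding bead-coupled RGS16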
RGS4-Gao single: modulators of RGS4-Galphao protein binding, confirmation, biochemical, single concentration, multiplexed bead flow cytometry. shares compounds with RGS16-Gao HTS. actives lie on both sides. binding response (% of control), % at 10 µM. 1,700 tested, 4% active. AID 1840, 2009; in the data active means binding response below about 74% or above about 130%; inactive means in between
RGS19-Gao conf: regulators of RGS19-Galphao binding, confirmation, biochemical, single point, multiplexed bead flow cytometry; shares compounds with RGS16-Gao HTS; bead-based flow cytometry RGS19-Galphao binding; actives lie on both sides; response (percent of control binding), % at 10 µM; 1,700 tested, 5% active; AID 1841, 2009; in the data active means response below about 50% or above about 160%; inactive means in between
Numbers stand for hits; – = inactive; ? = inconclusive; · = no result given; [ ] = dose if it differs, or a comment. Unless noted, how the calls were made is not given here.

SMILES	RGS8-Gao	RGS7-Gao	RGS4-Gao reg	RGS16-Gao HTS	RGS-Gao	Avidin counter	RGS8-Gao confirm	RGS7-Gao single	RGS16-Gao conf	RGS4-Gao single	RGS19-Gao conf
N#Cc1nc(-c2ccccc2F)oc1NCCN1CCOCC1	176[activator]	–	–	–	149	–	–	–	–	–	–
CCN(N=O)[C@@H](Cc1ccccc1)CN(N=O)[C@@H](Cc1ccccc1)CN(C)N=O	29	17	30	21	·	–	–	–	–	–	–
COc1cc(C(=O)NCc2ccc3[nH]c(C)cc3c2)cc(OC)c1OC	–	–	–	–	·	·	·	·	·	·	·
CCc1cccc(C)c1NC(=O)C(c1ccccc1)N1CCC1=O (stereo not drawn)	–	–	–	–	·	·	·	·	·	·	·
Clc1ccccc1Cn1nnc2c(NCCN3CCOCC3)ncnc21	141[activator]	–	–	–	114	–	–	–	–	–	–
O=C(COC(=O)Cc1cccc(C(F)(F)F)c1)NC1CC1	12	12	16	6.5	·	–	–	–	–	–	–
O=C(NCC(=O)N(CC1CCCO1)C(C(=O)NC1CCCCC1)c1ccc(F)cc1)c1ccco1 (stereo not drawn)	–	237[activator]	165[activator]	–	·	–	–	–	–	–	–
NC(=NC1CCCCC1)c1ccc(Cl)cc1	–	195[activator]	–	–	117	–	–	–	–	–	–
COc1ccc(NC(=O)NCCCN2CCN(c3cc(C)ccc3C)CC2)cc1	–	–	–	–	·	·	·	·	·	·	·
O=C(NCc1cccnc1)C(=O)NCC1OCCN1S(=O)(=O)c1cc(F)ccc1F (stereo not drawn)	–	?	206[activator]	200[activator]	·	–	–	–	–	–	–
c1ccc(-c2csc(Nc3ccc4c(c3)OCCO4)n2)cc1	55	50	–	–	91	–	–	–	–	–	–
COc1ccc(OCCNS(=O)(=O)c2ccccc2)cc1	–	–	–	–	·	·	·	·	·	·	·
O=C(NC(Cc1ccccc1)C(=O)NCc1ccccn1)c1ccco1 (stereo not drawn)	·	·	·	·	·	–	–	–	–	–	–
Cc1cccc(Nc2cnn(C34CC5CC(CC(CC(=O)O)(C5)C3)C4)c(=O)c2Cl)c1	–	–	–	–	·	·	·	·	·	·	·
O=C(CN1CCN(C(=O)c2ccco2)CC1)Nc1ccc2c(c1)OCCO2	–	178[activator]	–	–	122	–	–	–	–	–	–
Cc1ccccc1-n1c(=O)c(C#N)cc2c(=O)n3ccccc3nc21	–	–	–	–	·	·	·	·	·	·	·
COc1cccc(CNC(=O)Cc2ccc(-n3c(=O)[nH]c4ccccc4c3=O)cc2)c1	–	–	–	–	·	·	·	·	·	·	·
COc1cc(C(=O)OCC#N)ccc1OCc1c(C)noc1C	–	?	–	–	·	·	·	·	·	·	·
COc1ccc(/C=C(\NC(=O)c2ccccc2)C(=O)NNC(=O)CCN2CCOCC2)cc1	–	–	–	–	·	·	·	·	·	·	·
COc1cc(OC)cc(C(=O)NC2=NCCS2)c1	–	–	–	–	·	·	·	·	·	·	·
CC1CN/C(=C\C(=O)c2ccc(Cl)cc2)C(=O)N1 (stereo not drawn)	–	–	–	–	·	·	·	·	·	·	·
CCO[C@@H]1OC(C(N)=O)=C[C@H](c2cn(C(C)=O)c3ccccc23)[C@H]1CCCO	–	–	–	–	·	·	·	·	·	·	·
CCNc1nc(NC(C)C)nc(OCCOC(=O)Nc2ccccc2)n1	–	–	–	–	·	·	·	·	·	·	·
CC1CN/C(=C\C(=O)c2ccccc2)C(=O)N1 (stereo not drawn)	56	44	49	–	·	–	–	–	–	–	–
CCN(CCNC(=O)CN(C)S(=O)(=O)c1cccc2nsnc12)c1ccccc1	–	–	–	–	·	·	·	·	·	·	·
SMILES	RGS8-Gao	RGS7-Gao	RGS4-Gao reg	RGS16-Gao HTS	RGS-Gao	Avidin counter	RGS8-Gao confirm	RGS7-Gao single	RGS16-Gao conf	RGS4-Gao single	RGS19-Gao conf
COc1ccc(NC(=O)NCCCN2CCN(c3ccccc3F)CC2)cc1	22	?	12	8.9	·	–	–	–	–	–	–
Cc1ccc2nc(C)c3c(c2c1)SCC3	–	?	207[activator]	193[activator]	·	–	–	–	–	–	–
CC(=O)N(C1=C(Cl)C(=O)c2ccccc2C1=O)C1CCCCC1	54	?	–	3.0	87	·	·	·	·	·	·
NS(=O)(=O)c1cccnc1Nc1c(Cl)cccc1Cl	–	179.1[activator]	208.5[activator]	213.3[activator]	·	–	–	–	–	–	–
Nc1nc(SCC(=O)N2CCOCC2)n[nH]1	–	189[activator]	–	–	129	–	–	–	–	–	–
COc1cc(NC(=O)SC2=NCCS2)cc(OC)c1	–	?	40.7	–	·	–	–	–	–	–	–
O=C(Cc1cccc2ccccc12)N/N=C/c1ccc(F)cc1	–	–	–	–	·	·	·	·	·	·	·
O=C(NCc1ccccn1)c1ccco1	–	–	–	–	·	·	·	·	·	·	·
O=c1[nH]c(C2CCCN(S(=O)(=O)c3ccc(F)cc3)C2)nc2c1nnn2Cc1ccccc1 (stereo not drawn)	–	–	–	–	·	·	·	·	·	·	·
O=C(Nc1ccc2c(c1)OCCO2)c1ccc2ccccc2n1	–	–	–	–	·	·	·	·	·	·	·
COc1ccccc1NC(=O)CC(c1ccc(OC(C)C)cc1)c1ccccc1OC (stereo not drawn)	–	–	–	–	·	·	·	·	·	·	·
CC1CN(S(=O)(=O)c2cccc(C(=O)OC/C(O)=C(\C#N)c3nc4ccccc4[nH]3)c2)CC(C)O1 (stereo not drawn)	–	–	–	–	·	·	·	·	·	·	·
Cc1onc(-c2ccccc2)c1C(=O)N/N=C/C=C/c1ccccc1	–	?	–	–	·	·	·	·	·	·	·
COCc1cc(C(C)=O)ccc1OCC(=O)Nc1ccc(NC(C)=O)cc1	–	–	–	–	·	·	·	·	·	·	·
COc1cc(C(=O)NNC(=O)c2ccc(NC(C)=O)cc2)cc(OC)c1OC	14.5	16.8	22.8	11.4	·	–	–	209.9[activator]	131.7[activator]	165.1[activator]	255.1[activator]

Screens: PubChem BioAssay, NMMLSC
